About 79,000 compounds went through this panel and 15% of them were active in at least one assay; those are over-represented in the sample as a whole. Activity calls are given as the source filed them. Rule as the data show it: active = growth inhibition above about 70%; inactive = the rest.
Experiment: NCI Yeast Anticancer Drug Screen. Data for the sgs1 mgt1 strain (AID 161);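 also: 0% = growth of cultures given vehicle only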
Conditions: S. cerevisiae sgs1 mgt1 strain, at 5.0 µM (retest, dose inferred, filed as 0.5), stronger effect = higher value
Summary of the method: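 Growth of a repair-deficient yeast mutant was monitored after compound treatment and expressed as inhibition relative to vehicle-treated cultures.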

SMILES | growth inhibition
C1=NC2c3ccccc3Cc3cccc1c32 (centres undefined) | 7% (inactive)
COc1ccc2c(c1)CN([C@@H](C)[C@H]1CC[C@H]3[C@@H]4CC[C@H]5C[C@@H](O)CC[C@]5(C)[C@H]4CC[C@]13C)CO2 | 97% (active)
Cc1c(N)nc(C(CC(N)=O)NCC(N)C(N)=O)nc1C(=O)NC(C(=O)NC(C)C(O)C(C)C(=O)NC(C(=O)NCCc1nc(-c2nc(C(=O)NCCCNCCCc3ccccn3)cs2)cs1)C(C)O)C(OC1OC(CO)C(O)C(O)C1OC1OC(CO)C(O)C(OC(N)=O)C1O)c1cnc[nH]1 (centres undefined) | 98% (active)
COc1cc2c(cc1O)-c1c(cnn1-c1ccccc1)CCC2 | 2% (inactive)
CN(C)CC(CN(C)C)C(=O)c1ccc(Oc2ccc(Cl)cc2)cc1 | 85% (active)
N#CCCN(CCC#N)Cc1c(O)c(O)c(CN(CCC#N)CCC#N)c2ccccc12 | -10% (inactive)
Cc1cc2c(c([N+](=O)[O-])c1C)C(=O)C(Br)=C(N)C2=O | 96% (active)
O=C(O)CSC(=S)N1CCCC1 | -4% (inactive)
CNC1=C2NC(=O)/C(C)=C\C=C\C(C)C(O)C(C)C(O)C(C)C(OC(C)=O)C(C)C(OC)/C=C/OC3(C)Oc4c(C)c(O)c(c(c4C3=O)C1=O)C2=O (centres undefined) | 1% (inactive)
O=c1c(Cl)nsnc1Cl | 100% (active)
CC(NC(=O)OCc1ccccc1)C(=O)NNc1ccccc1Cl (centres undefined) | 49% (inactive)
O=C(OCc1ccccc1CN1CCOCC1)c1cccc(Br)c1 | -4% (inactive)
OC(COc1ccc(Cl)cc1)COc1ccc(Cl)cc1 | -3% (inactive)
Cc1c(-c2ccc(C(=N)N)cc2)oc(-c2ccc(C(=N)N)cc2)c1C | 92% (active)
COC(=O)[C@@]12OC[C@]34[C@H]([C@@H](O)[C@@H]1O)[C@@]1(C)CC(=O)C(O)=C(C)[C@@H]1C[C@H]3OC(=O)[C@H](OC(=O)C(Cc1ccccc1)NC(=O)OC(C)(C)C)[C@@H]24 (some centres undefined) | 27% (inactive)
CCCCCCCCCCCCCCCC(=O)NCC[N+](C)(CC)CC | -4% (inactive)
Oc1ccc(CCCCCc2ccc(O)cc2)cc1 | 17% (inactive)
NN(Cc1ccccc1)c1ccccc1 | 20% (inactive)
CCOC(=O)c1[nH]cc(C)c1-c1ccc2c(-c3ccccc3)nc3ccccc3n12 | 3% (inactive)
COC(=O)c1cn(NS(=O)(=O)c2ccc(OC)cc2)cc1C(=O)OC | -6% (inactive)

SMILES | growth inhibition
CN(C)c1cc2c(cc1[N+](=O)[O-])-c1ccccc1C2O (centres undefined) | 0% (inactive)
CN(C)CCOc1cc2c(c3ccccc13)-c1ccccc1C2O (centres undefined) | 9% (inactive)
BrC(Br)([P+](c1ccccc1)(c1ccccc1)c1ccccc1)[P+](c1ccccc1)(c1ccccc1)c1ccccc1 | 4% (inactive)
CCOCCNc1ncnc2c1cnn2C | -16% (inactive)
C[C@H](CCC1=NCCN1)[C@H]1CC[C@H]2[C@@H]3CC[C@@H]4C[C@H](O)CC[C@]4(C)[C@H]3C[C@H](O)[C@]12C | 39% (inactive)
CCOC(=O)C1=C(c2ccccc2)N(C)c2ccccc2S1 | 5% (inactive)
C(=P(c1ccccc1)(c1ccccc1)c1ccccc1)[P+](c1ccccc1)(c1ccccc1)c1ccccc1.[Br][Cu][Br] | 99% (active)
COc1ccc(N(C)Sc2ccccc2)cc1 | -14% (inactive)
COc1ccc(Cc2c(-c3ccc(C)cc3)n[nH]c(=O)c2C2C(=O)N(c3ccccc3)N=C2c2ccccc2)cc1 (centres undefined) | 97% (active)
N#CSC#CCCC#CSC#N | 100% (active)
c1ccc2c(c1)OCC(CNCCNCC1COc3ccccc3O1)O2 (centres undefined) | 70% (active)
CC(C)(C)OC(=O)N[C@H]1CC2(C=C(Cl)C(=O)C(Cl)=C2)OC1=O | 23% (inactive)
c1ccc([P+](c2ccccc2)(c2ccccc2)C2CCCC2)cc1 | -13% (inactive)
COc1ccc2nc(-c3ccc(Cl)cc3)[nH]c2c1 | -3% (inactive)
CC[C@H](CC[C@@H](C)C1CC[C@H]2[C@@H]3CCC4=CC(=O)CC[C@]4(C)[C@H]3CC[C@]12C)C(C)C (some centres undefined) | -8% (inactive)
CCOC(=O)N/N=C/c1ccc(N(C)CCC#N)cc1 | -4% (inactive)
CC(Br)C(=O)c1ccc2cc(Cl)c3ccccc3c2c1 (centres undefined) | 7% (inactive)
Cc1ccc(-n2cc(-c3ccc(Cl)cc3)c3c(NN)ncnc32)cc1 | -8% (inactive)
O=C1c2ccccc2C(=O)c2c1ccc(C(=O)O)c2-c1ccc2ccccc2c1 | 11% (inactive)

Reference: PubChem BioAssay (NCI)
